# Results taken from PubChem BioAssay (NCATS).
# Inconclusive results are not listed. Where a call stands in place of a potency, no number is given. Unmarked numbers belong to inactive results. Activity calls are given as the source filed them. Calls come from the whole dose curve; as a rule, active = well fitted cell-killing curve with a large enough effect; inconclusive = small, poorly fitted or top-dose-only effect, or effect the other way; inactive = flat fitted curve, though single readings scatter.
# Tested on: CAOV3
# Assay: Primary qHTS to identify gynecologic anti-cancer compounds using libraries of approved drugs and bioactive compounds (AID 1345084); note: nearly all actives have a fitted effect of over 55% in size
# Details: Gynecologic cancer cell panel viability, ATPlite luminescence, 48 h; series mostly up to 57.5 µM
# Source text: National Center for Advancing Translational Sciences [NCATS] Assay Overview: Chemotherapeutic drug responses vary from cancer to cancer and from patient to patient. These variations could be caused by a number of factors including patient genomic background, tumor mutations, tumor heterogeneity, and aspects of drug treatment. Chemotherapeutic drug resistance is also a common issue and can lead to ineffective treatment and patient death. Here we have profiled the cell killing effects of thousands of compounds to characterize the responses in three gynecological cancers, identify cancer-selective compounds, and understand the diversity of responses to these compounds from pan-cancer suppressors to single cell line selective compounds. In this assay, we screened a 7,914 compound drug library that included approved drug and bioactive compounds in six ovarian, three cervical, and […] placental cancer cell lines using the ATPlite assay for cell viability. […] The cervical cancer cell lines included HeLa, Ca Ski, and C-33 A. The placental cancer cell lines included JEG-3. HEK 293T cells were used as the control cell line to determine the selectivity index. ATPlite is a luminescence based assay reliant on the conversion of a luciferase substrate to light in the presence of ATP. As a cytotoxic compound will suppress growth and decrease the number of cells, the concentration of ATP will decrease, and less light signal will be detected in the well.
# Assay Protocol Summary: 1,000 cells in 4 uL of media were dispensed into white, solid bottom 1536-well plates using a Multidrop Combi (Thermo Scientific). The Assay plates were incubated for 16 hours at 37 C with 5% CO2 in assay plates, followed by the addition of 23 nL of DMSO or drug dissolved in DMSO. Each compound was assayed in five concentrations (0.092, 0.46, 2.3, 11.5, and 57.5 uM), using the automated Wako 1536 Pin Tool workstation and incubated at 37 C with 5% CO2 48 hours. 4 uL of ATPlite, the ATP monitoring reagent, was then added to the each well of the assay plates using the Multidrop Combi reagent dispenser followed by incubation for 15 minutes at room temperature. The resulting luminescence was measured using the ViewLux plate reader.
SMILES,Potency,"activity change, negative = cytotoxicity"
O=C(OCC1=C[C@@H](O)[C@@H]2C=CO[C@@H](O[C@@H]3O[C@H](CO)[C@@H](O)[C@H](O)[C@H]3O)[C@H]12)c1ccc(O)cc1,inactive,–
CC(O)C1NC(=O)C2CCCN2C1=O (stereo not given),inactive,–
CC(=O)/C=C/C1(O)C(C)=CC(=O)CC1(C)C (stereo not given),inactive,–
O=C(OC[C@H]1O[C@H](O[C@]2(CO)O[C@H](CO)[C@@H](O)[C@@H]2O)[C@H](O)[C@@H](O)[C@@H]1O)c1ccc(O)cc1,inactive,–
CC1=C2CC3C(CCC3(C)O)C(C)(O)CC2OC1=O (stereo not given),inactive,–
OC[C@H]1O[C@@H](O[C@H]2[C@H](O)[C@@H](CO)O[C@@H](OCc3ccccc3)[C@@H]2O[C@@H]2OC[C@](O)(CO)[C@H]2O)[C@H](O)[C@@H](O)[C@@H]1O,inactive,–
NC1Nc2ccccc2C1(N)CC1NC(=O)C(Cc2ccccc2)NC(=O)C(Cc2ccccc2)NC1=O (stereo not given),inactive,–
O=C(N[C@@H]1CC[C@@H](c2cccc(F)c2F)CN(CC(F)(F)F)C1=O)N1CCC(n2c(=O)[nH]c3ncccc32)CC1,inactive,–
CC1(C)CC[C@]2(C(=O)O)CC[C@]3(C)C(=CCC4[C@@]5(C)CC[C@H](O)C(C)(C)C5CC[C@]43C)C2C1 (stereo not given in full),inactive,–
Cc1cc(-c2nncc3c(C(C)(C)C)c(OCc4ncnn4C)nn23)no1,inactive,–
C[C@H](/C=C/[C@@]1(O)[C@H](C)CC(=O)CC1(C)C)O[C@@H]1O[C@H](CO[C@@H]2OC[C@@H](O)[C@H](O)[C@H]2O)[C@@H](O)[C@H](O)[C@H]1O,inactive,–
C=C1CC/C=C(/CO)C(=O)C[C@@H]2[C@@H]1C[C@@]2(C)COC(C)=O,inactive,–
CSCC1OC(n2cnc3c(N)ncnc32)C(O)C1O (stereo not given),inactive,–
Cc1ccccc1NC(=O)Nc1ccc(CN2C(=O)N([C@@H](CC(C)C)C(=O)N[C@@H](CC(=O)O)c3ccccc3)C(=O)C2(C)C)cc1,inactive,–
CC1(C)OC(=O)C=C[C@@]2(C)C1CC(=O)[C@]1(C)C2CC[C@@]2(C)[C@H](c3ccoc3)OC(=O)[C@H]3O[C@]321 (stereo not given in full),inactive,–
COC(=O)[C@]1(C)CCC[C@@]2(C)[C@@H]3CC[C@@H]4C[C@@]3(CC[C@@H]21)C[C@H]4C(=O)O,inactive,–
COc1ccc(C2COc3cc(O)ccc3C2)c(O)c1OC (stereo not given),inactive,–
O=C(/C=C/c1ccc(O)cc1)OC[C@H]1O[C@@H](O/C(=C\c2ccccc2)C(=O)O)[C@H](O)[C@@H](O)[C@@H]1O,inactive,–
C[C@@H]1C[C@@H](O)[C@@]23CO[C@]2(CO)CCC[C@@H]3[C@@]12C[C@@H](c1ccoc1)OC2=O,inactive,–
CC(=O)O[C@H]1[C@H](O[C@H]2CC[C@]34C[C@]35CC[C@]3(C)[C@@H]([C@@]6(C)CC[C@@H](C(C)(C)O)O6)[C@@H](O)C[C@@]3(C)[C@@H]5C[C@H](O[C@@H]3O[C@H](CO)[C@@H](O)[C@H](O)[C@H]3O)[C@H]4C2(C)C)OC[C@@H](OC(C)=O)[C@@H]1O,inactive,–

SMILES,Potency,"activity change, negative = cytotoxicity"
CCC(=O)N1CCc2cc(OC)c(O)cc2C1,inactive,–
O=C(N[C@H](Cc1ccccc1)C(=O)O)c1sc2cc(F)ccc2c1Cl,inactive,–
CC(=O)O[C@@H](C[C@@H]1C=C(C)C(=O)O1)[C@H](C)[C@H]1CCC2[C@@]3(C)CC[C@H](O[C@@H]4O[C@H](CO)[C@@H](O)[C@H](O)[C@H]4O[C@@H]4O[C@@H](C)[C@H](O)[C@@H](O)[C@H]4O)C(C)(C)C3CC[C@@]2(C)[C@@]12COC(=O)C2 (stereo not given in full),–,4.91% [at 11.6 µM]
C=C[C@@]1(C)CCC2=C([C@H]1OC(C)=O)[C@H](OC(C)=O)CC1[C@](C)(C(=O)OC)CC[C@H](OC(C)=O)[C@]21C (stereo not given in full),inactive,–
CC12CC34CC(O)C5C(CO)(CO)CC(=O)CC5(C)C3CC1C2C4 (stereo not given),inactive,–
C/C(=C\C(=O)C[C@@]12C(=O)O[C@]3(C)CC[C@H]1C[C@H]23)C(N)=O,inactive,–
Cc1ccc(C)c(S(=O)(=O)n2cnc3ccccc32)c1,inactive,–
CC(=O)N[C@H]1[C@H](O[C@H]2CC[C@]3(C)C4CC=C5[C@@H]6CC(C)(C)CC[C@]6(C(=O)O)[C@H](O)C[C@@]5(C)[C@]4(C)CC[C@H]3C2(C)C)O[C@H](CO)[C@@H](O)[C@@H]1O (stereo not given in full),inactive,–
CC(C)C(NC(=O)c1ccc(O)cc1)C(=O)N1CCCC1C(=O)Nc1c(O)cccc1C(=O)O (stereo not given),inactive,–
CC1CCC2C(C(=O)O)=CC3(O)CC(C)(C)CC123 (stereo not given),inactive,–
CC1(C(=O)O)CC[C@]2(C(=O)OC3OC(CO)C(O)C(O)C3O)CC[C@]3(C)C(=CCC4[C@@]5(C)CC[C@H](OC6OCC(O)C(O)C6OC6OC(CO)C(O)C(O)C6O)C(C)(C)C5CC[C@]43C)C2C1 (stereo not given in full),–,-1.35% [at 11.6 µM]
CC1OC(OC2C(OC3C(O[C@H]4CC[C@@]5(C)C(CC[C@]6(C)C5C(=O)CC5=C7CC(C)(C)CC(O)[C@]7(C)CC[C@]56C)C4(C)C)OC(C(=O)O)C(O)C3O)OCC(O)C2O)C(O)C(O)C1O (stereo not given in full),–,18.5% [at 11.6 µM]
COc1cc(OC)cc(-c2ccc3c(-c4ccc(F)cc4)[nH]nc3n2)c1,inactive,–
CC1=C2CC(O)(C(C)(C)O)C(O[C@@H]3O[C@H](CO)[C@@H](O)[C@H](O)[C@H]3O)CC(C)C2CC1=O (stereo not given in full),inactive,–
Cc1ncc(Cl)cc1NCc1ccc(C(=O)NC(CC2CCCC2)C(=O)NC2CC2)s1 (stereo not given),inactive,–
CC1=CCC(O)C2(C)CCC3C(C)C(=O)OC3C12 (stereo not given),inactive,–
CCOc1nc2c(N)ncnc2n1CC,inactive,–
CC(C)c1ccc2c(c1)C(O)CC1C(C)(C(=O)O)CCCC21C (stereo not given),inactive,–
COc1cc(Nc2nc3ccccc3nc2NS(=O)(=O)c2cccc(NC(=O)c3ccc(C)c(OC)c3)c2)cc(OC)c1,inactive,–
OC[C@H]1O[C@@H](OCc2ccccc2)[C@H](O[C@@H]2OC[C@@H](O)[C@H](O)[C@H]2O)[C@@H](O)[C@@H]1O,inactive,–
